Assay in all cases: PBM binding z-score (relative to random genomic background probes); higher = stronger binding; sequences stand for … in GC…GCGATTGACAGCGTAGAATGAAGG
Test [1] relates to RARb homodimer (NR concentration 270 nM). In a few lines: (§1)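 On custom Agilent 4×180K arrays, double-stranded probes with 34-nt variable regions carried direct-repeat seeds, single-nucleotide variants, half-site ablations or random human genomic background. Ligand-free nuclear receptor dimers were applied for 1 h, and binding was read with antibodies against each partner (one per run). Binding z-scores come from regression-normalized fluorescence, with the random background probes as reference.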

Test [2] has as its system RARg:RXRa (NR concentration 270 nM, RXRa partner concentration 90 nM). In a few lines: as §1
Test [3] has as its system RARg homodimer (NR concentration 270 nM). In a few lines:
as §1

The subject of test [4] is RXRa DBDmut IVT, anti-RXR (DBD mutation: RXRa K156A/R161A, NR concentration 90 nM). In a few lines:
as §1

Test [5] relates to RXRa homodimer (NR concentration 180 nM). In a few lines: as §1
The subject of test [6] is THRa:RXRa (NR concentration 90 nM, RXRa partner concentration 90 nM). In a few lines: as §1
In test [7] the test system is THRa homodimer (NR concentration 90 nM). In a few lines:
as §1

The test system of test [8] is VDR homodimer (NR concentration 270 nM). In a few lines:
as §1

Turning to GCTTGTTGGTCAGTAAAAGGTCACACACCGGTCG, the PBM binding z-score turned out to be 5.37 in test [1]; 5.53 in test [2]; 4.67 in test [3]; 0.545 in test [4]; 5.16 in test [5]; 3.5 in test [6]. Further, the PBM binding z-score in test [7] was found to be 2.15; in test [8] it was 1.68.

On to TCTTGTGGATCAAGCAGGTTAAGAAAGCCTGAGT, for which the PBM binding z-score in test [1] was 0.266; in test [2], -0.132; in test [3], -0.515; in test [4] it was 0.604; in test [5], 0.211; in test [6] it was 0.309. Further, the PBM binding z-score in test [7] was -0.303; in test [8], 0.15.

For the sequence CCTACTGGGCCATCAGGTCATTGATATCAACGTT, the PBM binding z-score in test [1] was 2.73; in test [2], 2.15; in test [3] it was 2.21; in test [4], 0.377; in test [5], 1.17; in test [6] it was 3.14. Moreover, the values for the PBM binding z-score in test [7] and in test [8] were 3.21 and 1.66, respectively.

Turning to GCTAGCAGGCCATTTGGTTCACTCAATGACGGGC, the PBM binding z-score was -0.301 in test [1]; -0.115 in test [2]; -0.168 in test [3]; 0.552 in test [4]; -0.107 in test [5]; -0.195 in test [6]. Also, the PBM binding z-score in test [7] is -0.949; in test [8] it was 1.2.

As for CGGCCAAGGTCAGCAGGTCAGTGAAAGCGACGTG, the PBM binding z-score in test [1] was found to be 5.01; in test [2] it was 6.21; in test [3], 6.95; in test [4], 2.22; in test [5], 5.05; in test [6] it was 3.85. In addition, the PBM binding z-score in test [7] is 1.94; in test [8] it was 1.09.

CGTCCAAGGTCAAGGTCAGTTAAAGAGACTCGAA: the PBM binding z-score in test [1] is 5.26; in test [2] it was 6.92; in test [3] it was 7.72; in test [4], 3.68; in test [5], 6.66; in test [6], 4.4. For the same sequence, the values for the PBM binding z-score in test [7] and in test [8] were 3.3 and 3.29, respectively.

On to TTACCAAGGAGAGCTGAGGTCGTTGATCCAACTC, for which the PBM binding z-score was 0.714 in test [1]; 0.0578 in test [2]; -0.138 in test [3]; -0.0158 in test [4]; 0.657 in test [5]; 2.56 in test [6]. For the same sequence, the PBM binding z-score in test [7] turned out to be 1.2; in test [8], 2.11.

As for CGTCAAAGTTCAGCTAAGGTAACGTAAAGCACGC, the PBM binding z-score in test [1] was determined as 3.8; in test [2] it was 4.28; in test [3], 5.29; in test [4] it was 3.46; in test [5], 3.15; in test [6] it was 5.46. The PBM binding z-score in test [7] amounted to 2.11; in test [8], 1.84.

For the sequence TCTGGTAGATCAACAGGAGGTTAAGAAAGATCGA, the PBM binding z-score turned out to be 0.385 in test [1]; 0.66 in test [2]; 0.298 in test [3]; 0.299 in test [4]; 0.827 in test [5]; 0.849 in test [6]. Also, the PBM binding z-score is -0.374 in test [7] and 0.00452 in test [8].

As to CCGATTGGGGCAAGGTTACCATAACGCACAGCCA, the PBM binding z-score came out at 1 in test [1]; 1.02 in test [2]; 1.3 in test [3]; 0.17 in test [4]; 1.09 in test [5]; 1.2 in test [6]. Also, the PBM binding z-score in test [7] was 0.241; in test [8], -0.398.

With CCGACTGGGACAAAGGTTACCATACTCAGTACGA, the PBM binding z-score is 1.88 in test [1]; 2.42 in test [2]; 1.43 in test [3]; 0.478 in test [4]; 2.21 in test [5]; 1.75 in test [6]. Further, the PBM binding z-score is 0.208 in test [7] and -0.0207 in test [8].

On to ATCTCTAGGAAAAGATAGTTCAGTGAATGCAAAT, for which the PBM binding z-score in test [1] came out at 0.679; in test [2] it was 0.447; in test [3], 0.556; in test [4], 0.143; in test [5], 0.0291; in test [6] it was 0.206. Besides, the PBM binding z-score is -0.344 in test [7] and 0.566 in test [8].

With AGAACGAGGGCGATGAGTTGATAGCACGGGTGGC, the PBM binding z-score in test [1] was -0.239; in test [2], -0.0988; in test [3], 0.302; in test [4], 1.06; in test [5] it was 0.298; in test [6], -0.0851. In addition, the PBM binding z-score in test [7] is -0.71; in test [8], 2.17.

As to CCGACTGGGGCATAAGCTTACCATAAGCCAGCCC, the PBM binding z-score in test [1] is -0.773; in test [2], -0.376; in test [3], -0.313; in test [4] it was 0.074; in test [5], -0.312; in test [6], -0.645. The results for the PBM binding z-score in test [7] and in test [8] were -1.06 and -0.947, respectively.

The record behind these values is the supplement of paper PMC6555819.
